Bioassay records as filed in PubChem.
VLA-4 inh – inhibition in human VLA-4 binding assay, primary screen, VLA-4 allosteric modulator project, MLPCN library, flow cytometry, VLA-4 expressing cells | ligand binding flow cytometry | inhibition, % (about 7 µM as worked out from the volumes in the protocol) | actives 0.2% (n = 330,000) | AID 2557, 2010; in the data active = inhibition above about 50%
Target sequence (P13612 whole entry, looked up): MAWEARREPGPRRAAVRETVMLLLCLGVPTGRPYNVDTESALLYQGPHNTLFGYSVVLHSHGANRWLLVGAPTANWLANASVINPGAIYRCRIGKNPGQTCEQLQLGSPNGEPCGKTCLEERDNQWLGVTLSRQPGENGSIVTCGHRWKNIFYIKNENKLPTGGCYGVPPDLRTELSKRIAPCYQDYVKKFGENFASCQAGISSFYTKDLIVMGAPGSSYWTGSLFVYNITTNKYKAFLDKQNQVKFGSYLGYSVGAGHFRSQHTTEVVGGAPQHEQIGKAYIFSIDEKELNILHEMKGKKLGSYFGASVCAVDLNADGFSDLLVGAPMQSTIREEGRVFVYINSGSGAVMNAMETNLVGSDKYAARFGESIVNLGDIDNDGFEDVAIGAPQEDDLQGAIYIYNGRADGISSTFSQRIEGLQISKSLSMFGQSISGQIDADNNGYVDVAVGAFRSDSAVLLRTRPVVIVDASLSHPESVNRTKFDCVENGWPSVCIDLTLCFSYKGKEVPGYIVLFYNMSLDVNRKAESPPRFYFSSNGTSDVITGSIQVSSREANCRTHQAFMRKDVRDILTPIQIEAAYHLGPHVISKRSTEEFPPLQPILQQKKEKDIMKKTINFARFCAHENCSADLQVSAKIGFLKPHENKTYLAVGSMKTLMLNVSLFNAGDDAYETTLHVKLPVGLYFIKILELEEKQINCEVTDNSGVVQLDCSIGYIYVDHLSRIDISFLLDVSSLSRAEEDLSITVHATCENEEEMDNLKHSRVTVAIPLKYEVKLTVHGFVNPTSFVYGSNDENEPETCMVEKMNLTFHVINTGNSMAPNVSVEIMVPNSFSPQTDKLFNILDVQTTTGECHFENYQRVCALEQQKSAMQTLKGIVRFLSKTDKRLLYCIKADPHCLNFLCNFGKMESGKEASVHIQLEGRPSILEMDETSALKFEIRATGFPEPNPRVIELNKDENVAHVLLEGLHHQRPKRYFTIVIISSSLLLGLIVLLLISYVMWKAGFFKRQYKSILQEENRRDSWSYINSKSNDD
Platelet DG rel – inhibitors of platelet dense granule secretion, primary screen, cell-based, MLPCN, human platelets; actives 0.22% (n = 300,000); human platelet-rich plasma, SFLLRN dense granule ATP release, luminescence; inhibition, %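 (compounds screened at 7.5 µM in platelet-rich plasma)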;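 active = mean replicate score, as percent of positive control, at or above 50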
HIF activator – HIF pathway transcriptional activators, primary screen, cell-based, U2OS HRE-luciferase, luminescence; U2OS HRE-luciferase reporter; normalized: DMSO 0%, desferrioxamine 100%; actives 0.32% (n = 300,000); activation, % at 7.5 µM (by protocol);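 active = mean activation of at least 10% of the iron chelator positive control signal, with at least half of replicates also reaching 10%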
CHT block – inhibitors of human choline transporter CHT; actives 0.86% (n = 310,000); High affinity choline transporter 1 (Homo sapiens), Q9GZV3; CHT-expressing cells, membrane potential dye, choline response; hits give low values; AID 488975, 2010; B-score at 10 µM;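 active = B-score over 3 SD under the library average, and starting fluorescence ratio not unusually high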;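 note: choline stimulus applied at its EC90 after an EC20 pre-addition; B-score computed on integrated fluorescence ratio after choline addition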
AI-2 QS modul – Vibrio harveyi AI-2 quorum sensing modulators, primary screen, JMH597 strain, luminescence/OD600 ratio; actives 0.4% (n = 300,000); activity change, % at 7.5 µM; Vibrio harveyi JMH597 AI-2 luminescence/OD600 ratio, 9 h; hits give low values; strain lacks LuxN and CqsS sensors; 0 = neutral-control median; in the data active = activity change below about -75%, passing the limit was not always enough;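 note: luminescence divided by OD600 gain over 9 h not by final OD600 alone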
CHT allo act – CHT positive allosteric modulators, primary screen, cell-based, membrane potential dye, choline EC20 | High affinity choline transporter 1 (Homo sapiens), Q9GZV3 | CHT-expressing cells; hits give high values; LV-AA mutant CHT in HEK293 cells | B-score at 10 µM | actives 0.49% (n = 310,000) | AID 488977, 2010;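 active = initial fluorescence not abnormally high and integrated response B-score, plate-corrected, over 3 SD above library mean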
CHT inh conf – CHT inhibitors, confirmation, cell-based, membrane potential dye, duplicate | CHT activity remaining % of control (hits give low values), % at 10 µM | shares compounds with CHT block | AID 493221, 2011 | CHT-expressing cells, choline membrane potential dye; LV-to-AA substituted CHT, HEK293 cells | actives 70% (n = 2,400);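 active = choline transporter activity left, mean of duplicates at 10 µM, below buffer-only control mean minus 3 SD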;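 note: depolarization triggered by choline at its EC90 following an EC20 pre-addition; 0% = hemicholinium-3 full block and 100% = buffer-only control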
HEK293 MPD ctr – membrane potential effects in parental HEK293, counter-screen for CHT inhibitor project, cell-based, membrane potential dye. shares compounds with CHT block. choline response; active = decrease or increase beyond buffer ±3SD. membrane potential ratio readout (active if shifted either direction beyond buffer ±3SD; no single direction) at 10 µM. actives 4% (n = 2,400). AID 493222, 2011;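 note: parental cells lack the transporter so any hit is non-specific; ratio is peak minus trough fluorescence over baseline after EC90 choline challenge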
CHT activ conf – CHT activators, confirmation, cell-based, membrane potential dye, duplicate | activation, % at 10 µM | shares compounds with CHT allo act | CHT-expressing cells, membrane potential dye fluorescence (FDSS); % of choline EC20–EC90 response window; HEK293 expressing CHT LV-AA mutant; choline added at its EC20 | actives 91% (n = 2,500);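 active = primary screen active, with duplicate mean activation above negative control mean plus 3 SD, cut at about 11% in these data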
HEK293 MP dye – membrane potential response in parental HEK293 cells, counter-screen for CHT activator project, cell-based, membrane potential dye; shares compounds with CHT allo act; membrane potential dye fluorescence (FDSS); measured after EC20 choline addition; ratio readout change at 10 µM, hits read low; actives 62% (n = 2,500);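 active = duplicate-averaged ratio beyond 3 SD from buffer wells, up or down, though filed actives are nearly all decreases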
An asterisk follows results filed as active; ! = a repeat was not active. An excerpt weighted towards active compounds, which were near 2.2% of everything screened.

For c1ccc2c(CN3CCCCCC3)c[nH]c2c1 the results were VLA-4 inh -2, Platelet DG rel 13, HIF activator 0, CHT block -6*, AI-2 QS modul 10, CHT allo act inactive, CHT inh conf 37%* and HEK293 MPD ctr inactive.
COc1c(/C=C2/C(=O)NC(=O)N(C)C2=O)c(CCN(C)C(=O)c2ccccc2)cc2c1OCO2 was read as VLA-4 inh -10, Platelet DG rel -2, HIF activator 0, CHT block -6.5*, AI-2 QS modul 28, CHT allo act inactive, CHT inh conf 57%* and HEK293 MPD ctr inactive.
Screening Cc1ccc2c(c1)C1CN(C)CCC1N2C(=O)COc1ccc(S(=O)(=O)N2CCOCC2)cc1 (stereo unspecified) returned VLA-4 inh 20, Platelet DG rel 3, HIF activator 0, CHT block inactive, AI-2 QS modul 18 and CHT allo act inactive.
Cc1cccn2c(NCC3CCCO3)c(C(C)C)nc12 (stereo unspecified) was read as VLA-4 inh 5, Platelet DG rel -4, HIF activator 0, CHT block inactive, AI-2 QS modul 14 and CHT allo act inactive.
For CC[N+](C)(CC)CCCCOc1ccc2c(c1)C(=O)c1cc(OCCCC[N+](C)(CC)CC)ccc1-2 the results were VLA-4 inh -7, Platelet DG rel 22, HIF activator 0, CHT block inactive, AI-2 QS modul 45 and CHT allo act inactive.
CC(=O)O[C@@H]1/C=C/[C@](C)(O)C[C@@H](C)C/C=C/[C@H]2[C@@H]3O[C@]3(C)[C@@H](C)[C@H]3[C@H](Cc4ccccc4)NC(=O)[C@@]312 was read as VLA-4 inh 17, Platelet DG rel -11, HIF activator -2, CHT block -5.1*, AI-2 QS modul -7, CHT allo act inactive, CHT inh conf 71%* and HEK293 MPD ctr inactive.
Screening CCC(C)N1C(=O)/C(=C/c2ccc3c(c2)CCN3CCCCl)C(=O)NC1=S (stereo unspecified) returned VLA-4 inh -286, Platelet DG rel 3, HIF activator -2, CHT block -5.9*, AI-2 QS modul -35, CHT allo act inactive, CHT inh conf inactive and HEK293 MPD ctr inactive.
For CCc1c(C)nc(N)nc1N1N=C1SCCOc1ccccc1 the results were VLA-4 inh 3, Platelet DG rel -29, HIF activator -1, CHT block -7.7*, AI-2 QS modul 7, CHT allo act inactive, CHT inh conf 12%* and HEK293 MPD ctr inactive.
Screening CN(C)C(=O)Nc1cccc(OC(=O)N(C)C)c1 returned VLA-4 inh 4, Platelet DG rel 12, HIF activator 0, CHT block inactive, AI-2 QS modul 20 and CHT allo act inactive.
Cn1nc(-c2ccc(OCC(=O)N3CCN(Cc4ccccc4)CC3)cc2)c2ccccc2c1=O was read as VLA-4 inh 13, Platelet DG rel 14, HIF activator 0, CHT block inactive, AI-2 QS modul 18 and CHT allo act inactive.
CC(=O)O[C@@]12CO[C@@H]1C[C@@H](O)[C@@]1(C)C(=O)[C@H](O)C3=C(C)[C@@H](OC(=O)[C@H](O)[C@@H](NC(=O)c4ccccc4)c4ccccc4)C[C@@](O)([C@@H](OC(=O)c4ccccc4)C12)C3(C)C (stereo partly specified) was read as VLA-4 inh 0, Platelet DG rel -7, HIF activator 0, CHT block -5.3*, AI-2 QS modul 56, CHT allo act inactive, CHT inh conf 63%* and HEK293 MPD ctr inactive.
`CCCCCc1nc2c(c(=O)c3ccccc3n2C)c(=O)n1C1CCCCCC1` gave VLA-4 inh -5, Platelet DG rel 19, HIF activator -2, CHT block inactive, AI-2 QS modul 37 and CHT allo act inactive.
Cc1ccc(OCCSC2=NN2c2cc(C)nc(N)n2)cc1 was read as VLA-4 inh 28, Platelet DG rel 3, HIF activator 0, CHT block -11*, AI-2 QS modul 9, CHT allo act inactive, CHT inh conf 23%* and HEK293 MPD ctr inactive.
CC[N+](CC)(CC#CCO)CC#Cc1ccccc1 was read as VLA-4 inh 6, Platelet DG rel 3, HIF activator -1, CHT block -8.6*, AI-2 QS modul 25, CHT allo act inactive, CHT inh conf 35%* and HEK293 MPD ctr inactive.
Screening CCOc1ccc(NC(=O)N2C[C@H]3C[C@@H](C2)c2cccc(=O)n2C3)cc1 returned VLA-4 inh 5, Platelet DG rel 1, HIF activator 0, CHT block inactive, AI-2 QS modul 32 and CHT allo act inactive.
CN1CCN(c2nc3ccccc3c(=O)n2-c2ccccc2)CC1 was read as VLA-4 inh 20, Platelet DG rel -26, HIF activator 0, CHT block inactive, AI-2 QS modul 4 and CHT allo act inactive.
For Cc1cccc(N2CCc3c2nc2ccccc2c3N)c1 the results were VLA-4 inh 3, Platelet DG rel 2, HIF activator 2, CHT block -9.3*!, AI-2 QS modul 21, CHT allo act inactive, CHT inh conf 56%*, HEK293 MPD ctr inactive, CHT activ conf 33* and HEK293 MP dye -56*.
